# About 8,800 targets were measured; listed, in parts, are those with a hit and a random draw of the rest. About 0.5% of all pairs of compound and target were hits. Values without a mark were called inactive.
# Columns and labels:
# Assay in all cases: log2 fold change, soluble protein after heating vs DMSO (PISA); higher = thermal stabilisation; K562 lysate, 10 uM; active = over 0.2 and 3.5 SD of the protein, either way, in both replicates (recomputed)
# [1] = compound: C=CC(=O)N1CCC[C@@H](n2nc(-c3ccc(Oc4ccccc4)cc3)c3c(N)ncnc32)C1 [ibrutinib]
# How it was run: (§1)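 Pellets of K562 cells were dounce-homogenised in PBS pH 7.4 with 1 mM MgCl2, and the crude extract was held at 1 mg/mL protein for a 30 min treatment with 10 μM compound. Aliquots were heated for 3 min over 48°C-58°C and pooled before NP-40 was added to 0.5% at 4°C. The supernatant from 21,000xg for 90 min was quantified by TMTpro 16plex LC-MS/MS with channel sums equalised. Values are reported from duplicates as log-two fold change in thermal stability relative to solvent controls.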
# [2] = compound: CC(=O)c1cnc2ccc(-c3cc(Cl)c(O)c(Cl)c3)nc2c1N[C@H]1CC[C@H](CN(C)C)CC1
# How it was run: as §1
# [3] = compound: CC(C)(C)Cn1c(N)nc2ccc(-c3[nH]c(C(C)(C)C)nc3-c3ccc(F)cc3)nc21 [ralimetinib]
# How it was run: as §1
# [4] = compound: CC(C)(O)CC(=O)NCCn1ccc2ncnc(Nc3ccc(Oc4cccc(C(F)(F)F)c4)c(Cl)c3)c21
# How it was run: as §1
# [5] = compound: CC(C)C1=C2N=C(C=C(N2N=C1)NCC3=CC=CC=C3)NCCCCCCN
# How it was run: as §1
# [6] = compound: CC1=C(C(CC(=O)N1)C2=CC=C(C=C2)C(F)(F)F)C(=O)NC3=C(C=C4C(=C3)C=NN4)F
# How it was run: as §1
# [7] = compound: CC1=C(C2=C(C=C1)C(=O)C3=CC=CC=C3N2CCCN)C
# How it was run: as §1
# [8] = compound: CC1=C(C=C(C=C1)NC(=O)C2=CC(=CC=C2)N(C)C)NC(=O)C3=CC=C(C=C3)O
# How it was run: as §1
# [9] = compound: CC1=CC=C(C=C1)SC2=C3C=C(SC3=CN=C2)C(=O)N
# How it was run: as §1
# [10] = compound: CCCS(=O)(=O)Nc1ccc(F)c(C(=O)c2c[nH]c3ncc(Cl)cc23)c1F
# How it was run: as §1
# [11] = compound: CCN(CCCOc1ccc2c(Nc3cc(CC(=O)Nc4cccc(F)c4)[nH]n3)ncnc2c1)CCOP(=O)(O)O [barasertib]
# How it was run: as §1
# [12] = compound: CC[C@@H]1C(=O)N(C)c2cnc(Nc3ccc(C(=O)N[C@H]4CC[C@H](N5CCN(CC6CC6)CC5)CC4)cc3OC)nc2N1C(C)C [volasertib]
# How it was run: as §1
# [13] = compound: CCn1c(C(=O)N(C2CC2)C2CC2)cc2c3c(ncn3C)c(Nc3cc(C)n(C)n3)nc21
# How it was run: as §1
# [14] = compound: CCn1cc(-c2ccnc3[nH]c(-c4cccc(CN(C)C)c4)cc23)c(-c2ccc(NC(=O)N(C)C)cc2)n1
# How it was run: as §1
# [15] = compound: CN1CCC(CNc2ccc3ncc(-c4cccc(OC(F)(F)F)c4)n3n2)CC1
# How it was run: as §1
# [16] = compound: CN1CCN(CCOc2cc(OC3CCOCC3)c3c(Nc4c(Cl)ccc5c4OCO5)ncnc3c2)CC1 [saracatinib]
# How it was run: as §1
# [17] = compound: CC1=C(C=C(C=C1)NC(=O)C2=CC(=CC=C2)C(C)(C)C#N)NC3=CC4=C(C=C3)N=CN(C4=O)C
# How it was run: as §1
# [18] = compound: CCCS(=O)(=O)Nc1ccc(F)c(C(=O)c2c[nH]c3ncc(-c4ccc(Cl)cc4)cc23)c1F [vemurafenib]
# How it was run: as §1
# [19] = compound: CC[C@@H]1C(=O)N(C)c2cnc(Nc3ccc(C(=O)NC4CCN(C)CC4)cc3OC)nc2N1C1CCCC1
# How it was run: as §1
# [20] = compound: CN1CCN(c2nc(C3=C(c4c[nH]c5ccccc45)C(=O)NC3=O)c3ccccc3n2)CC1 [sotrastaurin]
# How it was run: as §1
# Sequence of UniProt Q6NUQ1 (Q6NUQ1 whole entry, looked up): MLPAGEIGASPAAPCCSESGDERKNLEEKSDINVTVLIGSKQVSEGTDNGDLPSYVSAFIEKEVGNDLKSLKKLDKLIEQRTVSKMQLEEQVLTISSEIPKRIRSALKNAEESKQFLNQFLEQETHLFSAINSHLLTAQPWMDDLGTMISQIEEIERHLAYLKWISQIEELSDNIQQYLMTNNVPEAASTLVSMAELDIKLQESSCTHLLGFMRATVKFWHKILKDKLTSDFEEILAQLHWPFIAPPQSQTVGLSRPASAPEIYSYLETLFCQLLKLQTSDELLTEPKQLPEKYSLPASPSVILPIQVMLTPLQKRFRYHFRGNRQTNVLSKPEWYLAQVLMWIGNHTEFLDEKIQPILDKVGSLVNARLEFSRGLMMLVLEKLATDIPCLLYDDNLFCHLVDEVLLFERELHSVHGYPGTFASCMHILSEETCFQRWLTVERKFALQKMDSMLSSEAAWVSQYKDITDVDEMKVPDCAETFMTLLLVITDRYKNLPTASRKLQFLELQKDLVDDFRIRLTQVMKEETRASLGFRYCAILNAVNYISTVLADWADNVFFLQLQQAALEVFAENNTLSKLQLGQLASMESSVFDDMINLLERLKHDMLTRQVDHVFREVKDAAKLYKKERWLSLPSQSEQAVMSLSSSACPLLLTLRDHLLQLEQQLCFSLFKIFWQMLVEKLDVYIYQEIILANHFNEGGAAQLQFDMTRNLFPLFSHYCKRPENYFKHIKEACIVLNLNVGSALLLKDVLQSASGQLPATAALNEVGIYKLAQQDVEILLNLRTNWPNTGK
# Sequence of UniProt Q9UPU9 (Q9UPU9 whole entry, looked up): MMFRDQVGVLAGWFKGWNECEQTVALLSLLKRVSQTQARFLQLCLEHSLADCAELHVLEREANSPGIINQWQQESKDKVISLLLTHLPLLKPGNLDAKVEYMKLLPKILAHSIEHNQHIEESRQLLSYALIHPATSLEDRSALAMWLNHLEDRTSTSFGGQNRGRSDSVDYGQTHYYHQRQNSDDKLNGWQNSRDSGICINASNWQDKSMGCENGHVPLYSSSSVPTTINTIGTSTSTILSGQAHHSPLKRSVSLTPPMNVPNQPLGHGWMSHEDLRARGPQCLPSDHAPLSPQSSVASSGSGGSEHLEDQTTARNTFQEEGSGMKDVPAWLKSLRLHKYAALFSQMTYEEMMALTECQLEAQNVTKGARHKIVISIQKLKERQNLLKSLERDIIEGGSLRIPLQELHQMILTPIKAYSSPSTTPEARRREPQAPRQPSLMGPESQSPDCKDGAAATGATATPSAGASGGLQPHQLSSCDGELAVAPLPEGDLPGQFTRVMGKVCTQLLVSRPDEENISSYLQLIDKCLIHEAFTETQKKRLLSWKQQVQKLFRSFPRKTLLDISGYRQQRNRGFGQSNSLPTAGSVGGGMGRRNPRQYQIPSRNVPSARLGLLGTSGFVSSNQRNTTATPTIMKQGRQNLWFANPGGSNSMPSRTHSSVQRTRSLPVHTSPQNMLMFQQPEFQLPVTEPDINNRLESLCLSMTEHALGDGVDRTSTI
# Sequence of UniProt P61224 (P61224 whole entry, looked up): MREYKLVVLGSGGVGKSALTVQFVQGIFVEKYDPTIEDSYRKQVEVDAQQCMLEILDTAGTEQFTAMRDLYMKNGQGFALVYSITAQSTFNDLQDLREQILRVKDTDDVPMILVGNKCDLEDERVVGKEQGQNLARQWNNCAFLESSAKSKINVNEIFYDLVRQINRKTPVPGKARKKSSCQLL
# Sequence of UniProt Q9NW64 (Q9NW64 whole entry, looked up): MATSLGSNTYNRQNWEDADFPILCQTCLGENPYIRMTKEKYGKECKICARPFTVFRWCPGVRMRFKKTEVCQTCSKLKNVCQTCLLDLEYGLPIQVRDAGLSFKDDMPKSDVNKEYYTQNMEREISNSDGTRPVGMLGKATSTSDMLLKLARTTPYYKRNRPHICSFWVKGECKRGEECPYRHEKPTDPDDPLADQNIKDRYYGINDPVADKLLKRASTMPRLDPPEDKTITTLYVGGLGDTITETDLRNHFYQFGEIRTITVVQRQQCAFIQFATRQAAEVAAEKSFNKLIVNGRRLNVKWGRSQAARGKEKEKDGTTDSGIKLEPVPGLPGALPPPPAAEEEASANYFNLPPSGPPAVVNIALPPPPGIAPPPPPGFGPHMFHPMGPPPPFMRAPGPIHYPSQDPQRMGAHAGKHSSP
# Sequence of UniProt Q8NC44 (Q8NC44 whole entry, looked up): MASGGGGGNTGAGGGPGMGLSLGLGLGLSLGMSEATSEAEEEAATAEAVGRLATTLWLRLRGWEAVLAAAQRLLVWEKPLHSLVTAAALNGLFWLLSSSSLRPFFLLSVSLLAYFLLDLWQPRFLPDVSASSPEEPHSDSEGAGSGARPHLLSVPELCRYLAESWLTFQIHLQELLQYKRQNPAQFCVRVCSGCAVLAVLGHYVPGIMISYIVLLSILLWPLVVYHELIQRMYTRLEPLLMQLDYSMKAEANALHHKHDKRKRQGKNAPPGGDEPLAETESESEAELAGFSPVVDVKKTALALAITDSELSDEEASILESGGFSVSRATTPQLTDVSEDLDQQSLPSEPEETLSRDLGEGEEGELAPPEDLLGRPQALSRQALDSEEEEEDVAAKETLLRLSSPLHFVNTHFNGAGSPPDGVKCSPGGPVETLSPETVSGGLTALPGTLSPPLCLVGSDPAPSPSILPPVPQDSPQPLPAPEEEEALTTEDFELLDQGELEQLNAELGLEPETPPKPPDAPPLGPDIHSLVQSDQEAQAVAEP
# Sequence of UniProt Q9Y4B4 (Q9Y4B4 whole entry, looked up): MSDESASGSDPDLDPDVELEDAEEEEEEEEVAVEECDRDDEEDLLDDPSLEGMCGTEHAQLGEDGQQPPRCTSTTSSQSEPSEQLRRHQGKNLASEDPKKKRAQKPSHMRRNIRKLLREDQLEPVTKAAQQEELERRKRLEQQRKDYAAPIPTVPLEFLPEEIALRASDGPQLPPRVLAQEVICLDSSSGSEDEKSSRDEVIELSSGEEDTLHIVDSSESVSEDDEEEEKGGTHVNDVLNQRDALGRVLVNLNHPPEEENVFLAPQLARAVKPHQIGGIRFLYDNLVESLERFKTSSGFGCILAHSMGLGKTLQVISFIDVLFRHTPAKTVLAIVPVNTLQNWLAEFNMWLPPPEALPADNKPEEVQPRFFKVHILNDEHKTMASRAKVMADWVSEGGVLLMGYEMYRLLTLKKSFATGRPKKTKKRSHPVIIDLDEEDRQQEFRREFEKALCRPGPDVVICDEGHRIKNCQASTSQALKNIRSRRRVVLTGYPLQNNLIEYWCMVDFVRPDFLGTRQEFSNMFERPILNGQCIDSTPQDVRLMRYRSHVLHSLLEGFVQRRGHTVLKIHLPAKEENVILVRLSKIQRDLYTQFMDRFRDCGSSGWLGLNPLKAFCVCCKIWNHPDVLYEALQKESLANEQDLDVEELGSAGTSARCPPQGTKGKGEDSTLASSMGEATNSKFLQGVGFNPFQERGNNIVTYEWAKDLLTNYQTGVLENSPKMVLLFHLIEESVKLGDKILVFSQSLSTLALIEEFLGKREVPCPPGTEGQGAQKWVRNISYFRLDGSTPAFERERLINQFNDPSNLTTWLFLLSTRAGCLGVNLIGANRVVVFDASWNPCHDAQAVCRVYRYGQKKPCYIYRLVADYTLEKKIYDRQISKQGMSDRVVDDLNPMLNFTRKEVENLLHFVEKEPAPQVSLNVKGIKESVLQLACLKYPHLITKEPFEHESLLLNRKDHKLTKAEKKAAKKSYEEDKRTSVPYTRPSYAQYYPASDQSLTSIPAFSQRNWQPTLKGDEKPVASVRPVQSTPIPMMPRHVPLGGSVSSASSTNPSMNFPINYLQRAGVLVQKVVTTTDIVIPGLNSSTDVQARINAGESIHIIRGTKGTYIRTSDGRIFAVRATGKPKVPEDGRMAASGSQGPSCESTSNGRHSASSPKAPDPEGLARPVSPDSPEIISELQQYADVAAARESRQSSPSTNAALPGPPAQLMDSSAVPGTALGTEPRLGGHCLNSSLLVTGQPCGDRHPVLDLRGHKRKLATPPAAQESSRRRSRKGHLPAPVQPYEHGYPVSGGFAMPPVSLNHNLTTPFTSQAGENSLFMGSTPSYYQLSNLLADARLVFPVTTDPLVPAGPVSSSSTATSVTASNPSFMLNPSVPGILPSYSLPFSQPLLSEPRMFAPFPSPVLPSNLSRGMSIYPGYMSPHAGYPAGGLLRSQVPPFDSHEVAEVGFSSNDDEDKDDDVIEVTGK
# Sequence of UniProt Q92698 (Q92698 whole entry, looked up): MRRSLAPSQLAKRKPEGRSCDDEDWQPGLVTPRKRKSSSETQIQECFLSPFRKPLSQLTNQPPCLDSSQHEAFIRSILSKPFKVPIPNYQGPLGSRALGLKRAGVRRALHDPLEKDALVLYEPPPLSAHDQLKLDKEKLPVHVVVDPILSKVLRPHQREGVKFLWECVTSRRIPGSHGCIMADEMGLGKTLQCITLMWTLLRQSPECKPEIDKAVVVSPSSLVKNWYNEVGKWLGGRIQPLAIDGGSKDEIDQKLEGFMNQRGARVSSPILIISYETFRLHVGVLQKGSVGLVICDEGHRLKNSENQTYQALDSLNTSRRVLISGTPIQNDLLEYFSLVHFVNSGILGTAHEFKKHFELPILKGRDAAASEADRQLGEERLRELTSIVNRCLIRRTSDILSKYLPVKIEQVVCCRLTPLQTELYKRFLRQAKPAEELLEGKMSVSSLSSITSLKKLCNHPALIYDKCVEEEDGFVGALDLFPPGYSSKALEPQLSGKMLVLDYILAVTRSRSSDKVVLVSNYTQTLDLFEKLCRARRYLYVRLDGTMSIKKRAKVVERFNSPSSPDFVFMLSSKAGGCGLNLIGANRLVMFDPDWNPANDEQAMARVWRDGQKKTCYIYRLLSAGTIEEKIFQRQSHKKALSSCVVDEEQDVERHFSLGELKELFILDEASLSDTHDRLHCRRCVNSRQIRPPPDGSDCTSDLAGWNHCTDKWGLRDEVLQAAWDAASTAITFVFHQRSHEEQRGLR
# Sequence of UniProt Q9BUV8 (Q9BUV8 whole entry, looked up): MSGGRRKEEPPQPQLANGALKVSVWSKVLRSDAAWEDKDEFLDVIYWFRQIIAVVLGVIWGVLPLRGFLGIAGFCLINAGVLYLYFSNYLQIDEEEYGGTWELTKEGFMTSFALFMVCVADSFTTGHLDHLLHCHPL
Target,log2 fold change [1],log2 fold change [2],log2 fold change [3],log2 fold change [4],log2 fold change [5],log2 fold change [6],log2 fold change [7],log2 fold change [8],log2 fold change [9],log2 fold change [10],log2 fold change [11],log2 fold change [12],log2 fold change [13],log2 fold change [14],log2 fold change [15],log2 fold change [16],log2 fold change [17],log2 fold change [18],log2 fold change [19],log2 fold change [20]
RAD54L (UniProt Q92698),-0.081,0.035,-0.062,-0.224,0.085,0,0.039,0.054,0.059,-0.054,0.012,0.015,0.005,-2.19 (active),0.648,0.095,–,–,–,–
RNF113A (UniProt O15541),0.009,-0.003,0.005,-0.049,0.111,0.015,-0.038,0.017,-0.03,-0.012,-0.042,0.009,-0.056,-0.021,0.017,0.031,0.024,0.021,0.04,-0.056
RPS26P11 (UniProt Q5JNZ5),-0.037,0.004,0.008,-0.034,-0.019,-0.013,-0.034,0.025,0.016,-0.01,-0.03,0.017,0.02,-0.688 (active),0.224,0.009,0.024,0.012,0.041,0.05
SAMD4A (UniProt Q9UPU9),-0.014,0.052,0.395,0.097,0.094,–,-0.008,0.196,0.088,-0.376,0.005,0.014,-0.292,1.12,0.115,0.07,0.025,-0.032,0.05,0.01
RETREG2 (UniProt Q8NC44),0.011,0.009,0.071,-0.129,0.062,0.127,–,0.116,0.011,-0.036,0.033,0.09,-0.086,-0.261,0.014,–,0.051,0.037,-0.009,0.112
RAP1B (UniProt P61224),-0.024,-0.005,0.051,-0.03,-0.014,-0.01,0.004,-0.017,-0.008,0.008,0.054,0.018,-0.037,0.372 (active),-0.035,0.002,0.008,0.006,0.061,0.005
RTTN (UniProt Q86VV8),0.095,0.155,0.145,-0.137,0.379,-0.053,0.015,-0.004,0.112,0.011,0.043,-0.293,0.099,-0.347,-0.316,0.047,–,0.066,-0.101,–
RNF149 (UniProt Q8NC42),0.04,0.023,0.044,-0.041,-0.005,-0.021,0.001,0.113,0.06,-0.15,0.026,-0.063,-0.162,0.343,0.02,0.021,-0.014,-0.026,–,-0.081
RAD54L2 (UniProt Q9Y4B4),-0.005,0.23,–,–,-0.073,0.131,-0.051,–,0.094,0.081,-0.032,-0.072,–,-0.149,0,0.078,0.031,0.159,-0.201,-0.061
RBM22 (UniProt Q9NW64),0.01,-0.007,-0.03,-0.044,-0.033,0.009,-0.014,-0.01,-0.006,-0.007,0.022,-0.004,-0.004,0.058,0.025,0.01,0.043,-0.014,0.078,-0.08
RFC4 (UniProt P35249),-0.01,-0.008,-0.01,-0.015,0.032,0,0.026,0.002,0.019,0.02,0.02,-0.042,0.003,-0.086,0.028,0.044,-0.001,0.047,-0.012,0.003
RPS29 (UniProt P62273),0.002,0.025,-0.138,0.03,-0.109,0.086,-0.093,-0.068,0.058,0.039,-0.034,0.078,0.109,1.01 (active),-0.262,-0.007,-0.108,-0.005,-0.028,-0.133
RAB3IL1 (UniProt Q8TBN0),0.03,-0.035,0.021,-0.022,0.004,0.116,-0.006,-0.024,0.003,0.017,0.054,-0.008,0.054,0.025,-0.016,0.033,0.02,-0.018,0.022,-0.024
RINT1 (UniProt Q6NUQ1),0.011,0.07,0.05,-0.094,0.016,-0.066,-0.064,0.012,0.016,0.022,0.095,-0.113,0.088,-0.048,-0.044,0.095,-0.02,0.065,-0.055,0.058
RAB5IF isoform 5 (UniProt Q9BUV8),-0.039,-0.029,–,–,-0.163,0.086,-0.165,–,0.073,0.129,0.142,-0.398,–,0.928 (active),-0.362,0.009,–,-0.075,-0.03,–
RECQL4 (UniProt O94761),0.016,–,-0.034,-0.06,0.039,-0.017,0.076,0.044,–,–,0.1,–,0.043,-0.254,-0.026,0.043,0,-0.019,0.054,-0.017

# From the supplement of paper PMC10849652
